Experimental data published in publication PMC13494018.
Unmarked numbers belong to inactive results. How the calls were made is not given here.

B1: design_599_7ce25d4d-e004-4b84-a16f-baf856d943ab_80_dldesign_0_cycle1_af2pred (protein)
chain: SKAAEKAEAQKAKEEATKAAEEAAKEAKKAGLEDLAKYLENAKKTADAKAQASSDPAEAKKYYEKYKATATRLLEDLKKAE
B2: design_599_7ce25d4d-e004-4b84-a16f-baf856d943ab_135_dldesign_0_cycle1_af2pred (protein)
chain: MEEEEGEKKVEEAKKKLSAALYEYADMSVNEETLKEGRKKVEEAVKEALELGKKSTPETAEKLKKAAEKALKVAERIEEAS
B3: design_598_15ab41e9-cad4-4381-8935-81f74b313fe8_1677_dldesign_0_cycle1_af2pred (protein)
chain: DVAALIAKAAALVDDPSKAAEALKYLVAAREKALSEGDAAALKQIAAVAAEGAKKAPPEYAKGFKLLANTAKSIAEDLEK
B4: design_598_15ab41e9-cad4-4381-8935-81f74b313fe8_1691_dldesign_0_cycle1_af2pred (protein)
chain: DKEAEAKKIEAAAKKNAEAALADAEKAKEYAKAGDKSKAKQYSESAKIYLELAGTAAKKGAGYPTAPEIKKLYEDTKAKVEEILKEA
B5: design_598_15ab41e9-cad4-4381-8935-81f74b313fe8_2338_dldesign_0_cycle1_af2pred (protein)
chain: AEEKAKELYAKGEKLYKEGLKADKETGKEYFTKAAEYFKAAAEEFKKAGNVVGAGYAESKAERAKEAAELL
B6: design_598_15ab41e9-cad4-4381-8935-81f74b313fe8_1756_dldesign_0_cycle1_af2pred (protein)
chain: GFKEEAEKKMEKVLEEAKKASVKEAATIVREAYAELKGIGHLLEKKGKKEEGKFAEEVAKKVLEEGKKIVEEKAAA
B7: design_598_15ab41e9-cad4-4381-8935-81f74b313fe8_2343_dldesign_0_cycle1_af2pred (protein)
chain: ASEELWKKAQEIATKAVAAAQARYAAEGKYEELDKDIDKIYELAVEAAKEGEEGLKKLEEMRKEAEEAAKKALEAA
B8: design_598_15ab41e9-cad4-4381-8935-81f74b313fe8_1541_dldesign_0_cycle1_af2pred (protein)
chain: AEQEKKDEEYKEKAKKGEELAKKAKERAEKNKDDKGVLGSQAELAEHIAKALKKAAEEASEEVKPELKAAAEKAKKVAKYAEELA
B9: design_598_15ab41e9-cad4-4381-8935-81f74b313fe8_2298_dldesign_0_cycle1_af2pred (protein)
chain: SKKAEQTLFRAEALGEAVTEAAEQLDPALGARVRERAKELIERAKKDGTLEAAEKALEEMRRLAEEVRAAIEAA
B10: design_598_15ab41e9-cad4-4381-8935-81f74b313fe8_1668_dldesign_0_cycle1_af2pred (protein)
chain: KEKVKKELEESKKELEKTLEKIKELVSSLPEEEREALAKGLVDPKTALEAAKKIAEAVGKEGANAAQEAISERRAIEQYEKILE
B11: design_598_15ab41e9-cad4-4381-8935-81f74b313fe8_1784_dldesign_0_cycle1_af2pred (protein)
chain: ADEEGKKLVKEKLEEAKKALEKAKAGDKKEALDAASTATRNAHKIEAFAKAVPVSEEVVKLAKEAVKELEKYEEKAAKLLAK
B12: design_598_15ab41e9-cad4-4381-8935-81f74b313fe8_1969_dldesign_0_cycle1_af2pred (protein)
chain: AAAAAKKAQAKKLVGLGLFYYLDYLAGGPESSKEKGDAYYAAAAALDPATAAEAKAKADKIAARFKKDVEEAKK
B13: design_598_15ab41e9-cad4-4381-8935-81f74b313fe8_1648_dldesign_0_cycle1_af2pred (protein)
chain: KKEEAKKELLEKVKKLEEEGEKLLEEKTPKEARAKALEKGKEIMKEAEKAIKDPETKEAGKEAKKKAAEAMAKLYEKAAEKEAKE
B14: design_598_15ab41e9-cad4-4381-8935-81f74b313fe8_2408_dldesign_0_cycle1_af2pred (protein)
chain: ELELLKERAELYERAAKAAEAGKLGAGIRLAAIAEDLIDLELGKKKEKELKASSREEALKILKKEAEKYKAKAKELA
B15: design_598_15ab41e9-cad4-4381-8935-81f74b313fe8_2011_dldesign_0_cycle1_af2pred (protein)
chain: KLEEYKKKIKEKAKEMGKSLDPEERKKLLEEIKKLAKEASKELGEKEEIEKFAAEEAHEGLEQASENRFKS
B16: design_598_15ab41e9-cad4-4381-8935-81f74b313fe8_2441_dldesign_0_cycle1_af2pred (protein)
chain: AKEKAEELAKKAREGIERAERRVEEGKKKSKKDAAIYSYSAAELLDSVAAGIVKELLKEDPELGKKVAEEVEKAREEALKEAEKYES
B17: design_598_15ab41e9-cad4-4381-8935-81f74b313fe8_2059_dldesign_0_cycle1_af2pred (protein)
chain: GEKEELKEKAKKLKELAKKAVEKAKKAAEENPEAKPLAEKAKELAEEAIKLAEEGTKESLEKAAKILQELREVTAEAEFIARKG
B18: design_598_15ab41e9-cad4-4381-8935-81f74b313fe8_2180_dldesign_0_cycle1_af2pred (protein)
chain: AEAAEKAAAKAVINEAYDLLGSSTAEEALKYAEEKAKEAKAAGKKIVADAAEKTAKVLKRIAEDEKEAKK
B19: design_598_15ab41e9-cad4-4381-8935-81f74b313fe8_1727_dldesign_0_cycle1_af2pred (protein)
chain: SAAQLAASAKGRLLAVADYARAKGISEEAAELAEKAAEADVATAAELAEKAAKLLEEAGDEKLAERARKAAEKLKKAAKE

Target: VTCN1, Q7Z7D3
Sequence (Q7Z7D3 whole entry): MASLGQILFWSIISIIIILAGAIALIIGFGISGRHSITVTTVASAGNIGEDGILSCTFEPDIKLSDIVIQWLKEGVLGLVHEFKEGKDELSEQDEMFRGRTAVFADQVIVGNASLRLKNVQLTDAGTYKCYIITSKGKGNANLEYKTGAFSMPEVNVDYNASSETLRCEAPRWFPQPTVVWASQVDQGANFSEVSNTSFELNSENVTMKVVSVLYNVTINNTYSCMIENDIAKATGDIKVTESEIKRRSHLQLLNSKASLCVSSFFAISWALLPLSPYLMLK

| Binder | binding in a display sort |
| --- | --- |
| B1 | not found |
| B2 | not found |
| B3 | not found |
| B4 | not found |
| B5 | not found |
| B6 | not found |
| B7 | not found |
| B8 | not found |
| B9 | not found |
| B10 | not found |
| B11 | not found |
| B12 | not found |
| B13 | not found |
| B14 | not found |
| B15 | not found |
| B16 | not found |
| B17 | not found |
| B18 | not found |
| B19 | not found |
